In the library only some 5.4% were active in any assay of this set; here they are far more common.
LASV entry inh: blocks Lassa virus binding to or entry into cells; Lassa virus pseudotype entry inhibition, cell reporter; Potency, µM (top dose mostly 37.9 µM), inactives show top-dose activity change, negative = inhibition, most hits filed as inhibitors; actives 1.2% (n = 300,000); AID 540256; calls by dose curve; tested in HEK293 cells; further: potency means the concentration at half of the fitted maximal effect; on the % scale 0 is the no-effect control and ±100 the full control effect; nearly all actives have a fitted effect of over 50% in size
Sm TGR block: inhibitors of Schistosoma mansoni thioredoxin glutathione reductase; Potency, µM (highest dose often 114 µM), for the others: at the top dose activity change, negative = inhibition, usual class: inhibitors; actives 3% (n = 360,000); Q962Y6; purified TGR, DTNB reduction, TNB absorbance 405 nm; further: potency means the concentration at half of the fitted maximal effect; on the % scale 0 is the no-effect control and ±100 the full control effect; nearly all actives have a fitted effect of over 60% in size
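TGR 20 nM + NADPH 100 uM (dispensed conc.), cpd preinc 15 min RT; start with NADPH (500 uM addition) then DTNB (15 mM addition). Kinetic TNB absorbance, 405 nm filter. Four-parameter Hill fit across titration.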
VACV mCherry inh: inhibitors of vaccinia virus infection (mCherry reporter signal); Vaccinia virus mCherry reporter infection, fluorescence; Potency, µM (titrated, usually from 36.5 µM), without a hit: top-dose activity change, negative = inhibition, actives largely listed as inhibitors; actives 0.63% (n = 310,000); calls by dose curve; tested in A549 cells; further: potency means the concentration at half of the fitted maximal effect; on the % scale 0 is the no-effect control and ±100 the full control effect; nearly all actives have a fitted effect of over 35% in size
FMDV antiviral: foot and mouth disease virus antiviral activity. Potency, µM (top dose mostly 57.9 µM), without a hit: at the top dose activity change, negative = inhibition, most hits filed as inhibitors. AID 1159524. actives 1.2% (n = 410,000). FMDV antiviral cell-based qHTS; calls by dose curve; tested in HEK293T cells; further: read-out not given here; potency means the concentration at half of the fitted maximal effect; on the % scale 0 is the no-effect control and ±100 the full control effect; nearly all actives have a fitted effect of over 45% in size
Marburg entry inh: Marburg virus entry inhibition; Marburg virus pseudotyped entry inhibition, cell reporter; Potency, µM (highest dose often 37.8 µM), for inactives: top-dose activity change, negative = inhibition, hits mostly inhibitors; actives 1.8% (n = 300,000); calls by dose curve; tested in HEK293 cells; further: potency means the concentration at half of the fitted maximal effect; on the % scale 0 is the no-effect control and ±100 the full control effect
VACV Venus inh: vaccinia inhibition (Venus reporter). actives 0.46% (n = 330,000). Vaccinia virus Venus reporter expression, fluorescence. AID 720580. Potency, µM (highest dose often 36.5 µM), without a hit: at the top dose activity change, negative = inhibition, actives largely listed as inhibitors; calls by dose curve; tested in A549 cells; further: potency means the concentration at half of the fitted maximal effect; on the % scale 0 is the no-effect control and ±100 the full control effect; nearly all actives have a fitted effect of over 30% in size
WI-38 tox: toxic to WI-38 fibroblasts in PNC inhibitor counter-screen | shares compounds with Marburg entry inh | WI-38 normal lung fibroblasts, ATPLite luminescence ATP viability, 24 h | Potency, µM (top dose mostly 46.1 µM), for the others: at the highest dose activity change, negative = cytotoxicity, actives largely listed as inhibitors | 120 tested, under 10 active
PNC inh conf: confirmation of perinucleolar compartment assembly inhibitors; shares compounds with Marburg entry inh; PC3M PTB-GFP, PNC prevalence imaging, 16 h; Potency, µM (highest dose often 46.1 µM), inactives show top-dose activity, negative = PNC inhibition, actives largely listed as inhibitors; actives 50% (n = 120); AID 2730
PC3M casp3-7: PC3M caspase 3/7 activation by PNC inhibitor hits. shares compounds with Marburg entry inh. PC3M-GFP caspase 3/7 activation, luminescence, 24 h. activity change, positive = activation, % at 46.1 µM. 120 tested, under 10 active. AID 2731
* hit, by the source's call; i = inactive; ? = inconclusive; . = no result shown; [ ] = remark or other dose. Unless noted, the call rests on the fitted dose curve; in most records, active means well fitted curve in the direction sought with a large enough effect; inconclusive means small, poorly fitted or top-dose-only effect, or another doubt; inactive means no such curve, though single readings can be large; an effect the other way counts as inactive or inconclusive.

SMILES	LASV entry inh	Sm TGR block	VACV mCherry inh	FMDV antiviral	Marburg entry inh	VACV Venus inh	WI-38 tox	PNC inh conf	PC3M casp3-7
CC(C)CNC(=O)CSc1nc(-c2cccs2)cc(C(F)(F)F)n1	?	2.5%	i	?	-26.2%[46.1 µM]	-8.7%	.	.	.
CN1c2ccccc2C(C)(C)C12CC(c1ccc(Cl)c(S(=O)(=O)N3CCCC3)c1)=NO2 (configuration not stated)	-9.0%	-8.9%	.	.	22.3%	.	8.8%	3.98µM*	-7.4
C=CCC1NS(=O)(=O)OCC1NC(=O)OCC(Cl)(Cl)Cl (configuration not stated)	.	-15.4%	i	3.4%	.	-7.3%	.	.	.
N#Cc1c(-c2ccc(F)cc2)cc(-c2cccnc2)nc1N	0.1%	-2.9%	-8.8%	-14.0%	?	-9.4%	.	.	.
CN(C)C(=O)COC(=O)c1ccccc1Nc1ccc(SC(F)F)cc1	.	-5.1%	.	16.3%	-4.4%	.	-11.6%	15.8µM*	-20.1
O=c1oc2ccccc2c(N2CCCCC2)c1CN1CCCC1	2.0%	-14.0%	.	20.5%	-21.5%	.	.	.	.
O=S(=O)(Nc1cc(Sc2cccc3cccnc23)c(O)c2ccccc12)c1ccc(F)cc1	11.2µM*	3.55µM*	?	12.6µM*	6.51µM*	55.6%	?	?	?
CCOc1ccc(NC(=O)N2CCC(CN3CCCCCC3)CC2)cc1	23.3%[46.1 µM]	?	-4.8%	16.9%	.	-10.7%	.	.	.
CC(=O)N(C)C1=C(N2CCOCC2)C(=O)c2ccccc2C1=O	0.58µM*	15.6%	.	2.51µM*	1.46µM*	.	?	?	?
COc1cc2c(cc1OC)CN(C1CCC(C(C)(C)C)CC1)CC2 (configuration not stated)	-0.6%[46.1 µM]	.	?	-27.9%	?	-12.5%	.	.	.
CC1(C)Oc2cc(N)c([N+](=O)[O-])cc2O1	1.7%	7.4%	.	-12.5%	11.3%	-14.7%	.	.	.
CCc1cc(C(=O)OC)c(NC(=O)CN2CCN(C(=O)c3ccco3)CC2)s1	?	-16.5%	i	?	-18.1%	-9.5%	.	.	.
CCc1ccc(NC(=O)NCCc2c(C)nn(C)c2C)cc1	?	3.5%	-0.9%	0.0%	.	11.1%	.	.	.
COCCn1c(SC(C)C(=O)Nc2ncc(Cl)cc2Cl)nc2ccccc21 (configuration not stated)	1.41µM*	0.9%	?	?	2µM*	11.9%	-3.3%	12.6µM*	-7.3
COc1cc(NC(=O)c2ccc([N+](=O)[O-])o2)ccc1NC(=O)c1ccco1	.	8.6%	.	6.3%	.	.	.	.	.
COc1ccc(-c2nc(NC(=O)c3n[nH]c(=O)c4ccccc34)sc2C)cc1	1.03µM*	-5.5%	-2.8%	-9.0%	0.794µM*	0.4%	10.9%	3.98µM*	-5.1
CC(=O)c1ccc(-n2c(SCC(=O)c3c[nH]c4ccccc34)nc3ccccc3c2=O)cc1	.	?	-7.0%	-0.4%	3.4%	-23.7%	-16.8%	28.0%	-6.9
Cc1cccc(C(=O)N(Cc2ccccc2F)C2CCS(=O)(=O)C2)c1 (configuration not stated)	-2.2%[46.1 µM]	-1.9%	-6.4%	-9.5%	-6.9%[46.1 µM]	2.2%	.	.	.
Cc1cc(SC(C)C(=O)Nc2ncc(Cl)cc2Cl)nc2ccccc12 (configuration not stated)	5.8µM*	-13.3%	-10.3%	-22.0%	?	-4.3%	-14.1%	11.2µM*	-0.8

Screening results from PubChem BioAssay.
